Assay outcomes: PubChem BioAssay, National Center for Advancing Translational Sciences (NCATS)
HTT-AS promoter: Primary qHTS for Identification of Small Molecule Activators of Huntingtin-Antisense Promoter Activity | HEK293 HTT-AS promoter firefly luciferase reporter, 24 h; response scale: percent change from vehicle, -100% = no light | Potency, µM (titrated, usually from 57.5 µM), inactives show at the top dose activity change, positive = activation, most hits filed as activators | 48,000 tested, 0.24% active | AID 1508624, 2021; also: potency is read from the fitted curve at half-maximal effect; nearly all actives have a fitted effect of over 55% in size
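Firefly luciferase signal from promoter-reporter HEK293 cells was scaled between vehicle (0%) and zero RLU (-100%). Compounds were tested at final concentrations of up to 57.5 uM over 24 h at 37 degrees C. PTC124 at 50 uM final served as control inhibitor.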
NTMT1 inhibitor: Primary qHTS for Inhibitors of N-terminal methyltransferase 1 (NTMT1): MTaseGlo Assay | Potency, µM (doses to about 114 µM), for the others: top-dose activity change, negative = inhibition, actives largely listed as inhibitors | NTMT1 MTase-Glo SAH luminescence, purified enzyme | 59,000 tested, 2.5% active | AID 1645870, 2021;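 also: potency is read from the fitted curve at half-maximal effect; plate controls were DMSO vehicle for no effect and no enzyme for full effect; nearly all actives have a fitted effect of over 65% in size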
GALK inhibitor: qHTS Assay for Inhibitors of Human Galactokinase (GALK): NCGC Sytravon Library Screen | 44,000 tested, under 10 active | P51570 | recombinant GALK, Kinase-Glo ATP luminescence, 1 h | Potency, µM (series often up to 57.5 µM), inactives show at the highest dose activity, negative = inhibition, actives largely listed as inhibitors;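 also: plate controls were full GALK reaction for no effect and reaction lacking GALK for full effect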
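Luminescent ATP-depletion readout (Kinase-Glo Plus, 10 min) after 1 h RT reaction of 5 nM GALK, 35 uM ATP, 100 uM galactose, pH 8.0 HEPES buffer. Decreased kinase activity scored as inhibition.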
FH mod: Identification of activators of human fumarate hydratase by quantitative high-throughput screening; AID 1347055, 2019; Fumarate hydratase, mitochondrial (Homo sapiens), P07954; 54,000 tested, 0.22% active; FH coupled MDH/diaphorase resazurin fluorescence, 15 min; Potency, µM (series often up to 79.9 µM), for the others: top-dose activity change, negative = inhibition, most hits filed as inhibitors; also: potency is read from the fitted curve at half-maximal effect; % is scaled to controls: 0 for no effect and ±100 for the full control effect; the screen sought activators but most active calls are inhibition curves; nearly all actives have a fitted effect of over 45% in size
Target sequence (P07954 whole entry, looked up): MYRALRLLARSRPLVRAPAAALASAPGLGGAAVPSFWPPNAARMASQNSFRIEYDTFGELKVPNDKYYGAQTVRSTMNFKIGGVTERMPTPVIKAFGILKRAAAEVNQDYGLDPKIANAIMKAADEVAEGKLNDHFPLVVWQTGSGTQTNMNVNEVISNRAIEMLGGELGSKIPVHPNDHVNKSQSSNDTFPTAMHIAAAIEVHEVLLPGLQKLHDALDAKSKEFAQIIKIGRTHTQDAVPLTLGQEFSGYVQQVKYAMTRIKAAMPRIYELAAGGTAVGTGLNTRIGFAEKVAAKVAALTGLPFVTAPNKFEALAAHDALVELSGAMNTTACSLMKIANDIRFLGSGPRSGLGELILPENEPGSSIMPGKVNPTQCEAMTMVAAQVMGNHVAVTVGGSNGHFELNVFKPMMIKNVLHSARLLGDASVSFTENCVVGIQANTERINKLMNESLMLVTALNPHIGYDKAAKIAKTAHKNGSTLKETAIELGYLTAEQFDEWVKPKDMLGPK
HTT prom inh: Primary qHTS for Identification of Small Molecule Inhibitors of Huntingtin Promoter Activity | AID 1508623, 2021 | HEK293 HTT promoter firefly luciferase reporter, 24 h | Potency, µM (series often up to 57.5 µM), without a hit: top-dose activity change, negative = inhibition, usual class: inhibitors | 48,000 tested, 0.93% active; also: potency is read from the fitted curve at half-maximal effect; nearly all actives have a fitted effect of over 50% in size
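Firefly luciferase readout (Dual-Glo, 10 min RT) after 24 h, 37 °C compound exposure (final up to 57.5 uM) of HEK293 reporter cells cultured 24 h beforehand; PTC124 at 50 uM final as control inhibitor; activity scaled vehicle 0%, zero RLU -100%.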
USP2 K63 confirm: Confirmation Assay for Inhibitors of Ubiquitin-specific Protease USP2a Using CHOP2 as the Reporter: K633; shares compounds with NTMT1 inhibitor; Potency, µM (highest dose often 57.5 µM), without a hit: top-dose activity change, negative = inhibition, most hits filed as inhibitors; USP2 cleavage of DiUb K63-3IQF, fluorescence kinetic; 30 tested, 80% active
Casp6 inh: qHTS for Inhibitors of Ubiquitin-specific Protease USP2a Using CHOP2 as the Reporter: Caspase 6 Assay; AID 652277, 2013; activity change, negative = inhibition, % at 46.1 µM; Caspase 6 enzyme, Caspase-Glo 6 luminescence; 30 tested, under 10 active; shares compounds with NTMT1 inhibitor
NNMT counter: Counterscreen qHTS for Inhibitors of N-terminal methyltransferase 1 (NTMT1): NNMT MTaseGlo assay; 120 tested, 10% active; Potency, µM (top dose mostly 57.1 µM), without a hit: at the highest dose activity, negative = inhibition, actives largely listed as inhibitors; NNMT MTase-Glo luminescence, SAH detection; shares compounds with NTMT1 inhibitor; AID 1645878, 2021
The depositor's hits bear a star; ? = inconclusive; nt = no result shown; ! = not confirmed by another sample; [ ] = dose if it differs, or a comment. The list is not random: actives were taken first. Their share in the collection is about 2.5%. Calls follow the shape of the dose curve; as a rule, active = well fitted curve in the direction sought with a large enough effect; inconclusive = small, poorly fitted or top-dose-only effect, or another doubt; inactive = no such curve, though single readings can be large; an effect the other way counts as inactive or inconclusive.

SMILES | HTT-AS promoter | NTMT1 inhibitor | GALK inhibitor | FH mod | HTT prom inh | others
O=[S+]([O-])(Nc1ccc(-c2nc3ccccc3[nH]2)cc1)c1ccc2c(c1)CCO2 | nt | 3.7% | nt | nt | nt
CC(Nc1nc(-c2ccccc2C(F)(F)F)nc2ccccc12)c1ccc(-c2cccc(C(F)(F)F)c2)cc1 (stereo unspecified) | nt | 13.6% | nt | nt | nt
N#Cc1cccc(-c2c[nH]c3ncnc(N4CCOCC4)c23)c1 | nt | 15.8µM* | nt | -4.1% | nt | NNMT counter=?
CC(=O)c1c(OCCN2CCCCC2)c(OCCC(C)c2ccc(F)cc2)c2oc(C)nc2c1C (stereo unspecified) | nt | ? | nt | -1.7% | nt | NNMT counter=?
CN1CCN(c2ccc(Nc3ncc4cc(C#N)c(=O)n(C5CCCC5)c4n3)cc2)CC1 | nt | -16.7% | nt | nt | nt
CN1CCN(c2ccc(Nc3nc(-c4ccncc4)nc4ccccc34)cc2F)CC1 | nt | 22.4µM* | nt | nt | nt
COc1cc(O)c2c(c1)/C=C/C[C@H](O)[C@H](O)C(=O)/C=C\C[C@H](C)OC2=O | nt | 25.1µM* | nt | -5.7% | nt
CC(=O)Nc1ccc(S(=O)(=O)Nc2nccs2)cc1 | nt | 28.5% | nt | nt | nt | USP2 K63 confirm=-1.3%;Casp6 inh=-28.0
O=C1NC(=O)/C(=C/c2ccc3nccnc3c2)S1 | nt | 11.1% | nt | -19.1%[53.3 µM] | nt
CCN(CC)CCOc1ccc(C(=C(Cl)c2ccccc2)c2ccccc2)cc1 | 24.3µM* | -24.6%[57.5 µM] | nt | 5.6%[53.3 µM] | -9.3%
CCC1C(=O)N(C)c2cnc(Nc3ccc(C(=O)NC4CCN(C)CC4)cc3OC)nc2N1C1CCCC1 (stereo unspecified) | nt | 12.6µM* | nt | -2.1% | nt | NNMT counter=?
O=C(Nc1nc2cc(C(F)(F)F)ccc2s1)c1ccc(-c2cccc([N+](=O)[O-])c2)o1 | nt | 10.7% | nt | nt | nt
COc1cc2c(Nc3cc(F)c(Cl)c(Cl)c3)ncnc2cc1OCC1CCCN(C)CCC1 | nt | 35.5µM* | nt | -5.5% | nt | NNMT counter=?
CC[C@@H](C)Nc1cc(C(=O)NC2CC3CC[C@@H](C2)N3c2ccc(C(=O)C3CC3)cn2)c(C)cc1C(N)=O (stereo partly specified) | nt | 4.1%[57.5 µM] | nt | -11.1% | nt | NNMT counter=-20.8%
O=C(Nc1ccc2nc(SCC(=O)N3CCCC3)sc2c1)c1ccc(Br)cc1 | -17.1% | 7.8% | -1.6% | -2.7% | -15.3%
CCN(C(=O)c1ccccc1OC)c1cc2c(cc1N1CCNC[C@H]1C)n(C)c(=O)n2C | nt | 11.6% | nt | nt | nt
C=Cc1cc2oc(-c3ccc(O)c(F)c3)nc2cc1O | nt | 28.2µM* | nt | ? | nt | NNMT counter=?
COc1cccc(N2CCN(C(=O)c3ccc4nc(N5CCC(C)CC5)sc4c3)CC2)c1 | -63.7% | -0.6% | 0.4% | -19.7% | ?
COc1cc(O)c(C(CC(=O)N2CCOCC2)c2ccc(C)cc2)c(OC)c1 (stereo unspecified) | nt | 8.3% | nt | nt | nt
C=CC(=O)N1CC[C@@H](Oc2nc(Nc3ccc(N4CCC(N5CCN(C)CC5)CC4)cc3)c(C(N)=O)nc2CC)C1 | nt | 3.98µM* | nt | nt | nt
Cc1ccc(-c2cc(C(=O)Nc3ccc(S(N)(=O)=O)cc3)c3cccc(C)c3n2)cc1C | nt | nt | nt | nt | nt | USP2 K63 confirm=10.9µM*;Casp6 inh=?
CCCCOc1ccc(C(=O)Nc2ccc3c(c2)N(C(C)=O)CCC3)cc1 | -87.9% | -14.6% | -3.2% | -6.7% | 4.47µM*
Cc1ccc(-c2cc(C(=O)Nc3ccc(-n4cccn4)cc3)c3ccccc3n2)cc1C | nt | -12.2% | nt | nt | nt | USP2 K63 confirm=8.63µM*;Casp6 inh=-7.3
